# From PubChem BioAssay (NCI)
# This is part of a sample that, as a whole, favours compounds with a hit. Of some 79,000 tested, about 15% had one in any assay. Active and inactive are the calls of the source. Rule as the data show it: active = growth inhibition above about 70%; inactive = the rest.
# Assay: NCI Yeast Anticancer Drug Screen. Data for the cln2 rad14 strain (AID 165);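 also: 0% = growth equal to vehicle treated cultures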
# Conditions: S. cerevisiae cln2 rad14 strain, at 50.0 µM, stronger effect = higher value
# Outline: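 Strain: cln2 rad14 yeast, altered in cell cycle control and DNA damage repair. Read-out: growth inhibition vs vehicle.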
row,Compound,growth inhibition
1,COC(=O)/C=C/C(=N/N(C)c1ccccc1)c1ccccc1,-49% (inactive)
2,COc1ccc(N2C=Nn3c(nc4sc5c(c4c3=O)CCCC5)C2)cc1,-1.9% (inactive)
3,Cc1sc2nc3n(c(=O)c2c1C)N=CN(c1ccc(F)cc1)C3,-17.1% (inactive)
4,N#CC(N)(C(=O)C(=O)NCCCNC(=O)C(=O)C(N)(C#N)c1ccc(Cl)cc1)c1ccc(Cl)cc1 (stereo not given),-18.6% (inactive)
5,CCOC(=O)C(=O)Nc1ccc2cc(OC)ccc2c1C#N,35.2% (inactive)
6,CC(COc1ccc(Cl)cc1)OS(=O)(=O)CCCl (stereo not given),-16.1% (inactive)
7,N#Cc1c(NC(=S)NC(=O)c2ccccc2)nc2c(c1-c1ccccc1)CCCC2,1.05% (inactive)
8,C=CCCC1CC(OCC)OC(CCC=C)O1 (stereo not given),-24.8% (inactive)
9,CC1(C)CC(C)(OC(=O)c2ccccc2)N=N1 (stereo not given),-16.4% (inactive)
10,CCCOC(=O)CCCC1=NC2=CC=CC3=NC(C)=NC(=N1)N23,-45.1% (inactive)
11,c1ccc(N=C2CCCCCC2)cc1,7.15% (inactive)
12,c1ccc2c(c1)OP1(=NP3(=NP4(=NP5(=N1)Oc1ccccc1-c1ccccc1O5)Oc1ccccc1-c1ccccc1O4)Oc1ccccc1-c1ccccc1O3)Oc1ccccc1-2,-4.1% (inactive)
13,O=C(O)CCC(=O)c1ccc2c3c(cccc13)CC2,46% (inactive)
14,CCc1ccc2c(c1)CCC(=O)O2,-23.7% (inactive)
15,CC(=O)OCC1OC(n2c(O)c(/C=C3\C=Nc4ccccc43)sc2=S)C(OC(C)=O)C(OC(C)=O)C1OC(C)=O (stereo not given),18.9% (inactive)
